In PubChem BioAssay:
Where “and” joins values, the source holds several entries; their conditions need not be identical. Equal entries are not always repeated.

The molecules below were run against Alpha-2C adrenergic receptor (Homo sapiens) (UniProt P18825) (assay: compounds altering alpha2C-coupled GIRK flux – cell-based, HEK293 alpha2C/GIRK1/2, thallium flux, primary screen (AID 624;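 note: slope of fluorescence ratio to pre-addition baseline per second over 15 to 24 s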)). Conditions: thallium flux BTC fluorescence, at 10 µM, actives lie on both sides;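 active = fluorescence slope after compound addition differing from the mean of all screened samples at 99.7% confidence, in either direction; inactive = the rest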.
Sequence of Alpha-2C adrenergic receptor (Homo sapiens) (P18825 whole entry, looked up): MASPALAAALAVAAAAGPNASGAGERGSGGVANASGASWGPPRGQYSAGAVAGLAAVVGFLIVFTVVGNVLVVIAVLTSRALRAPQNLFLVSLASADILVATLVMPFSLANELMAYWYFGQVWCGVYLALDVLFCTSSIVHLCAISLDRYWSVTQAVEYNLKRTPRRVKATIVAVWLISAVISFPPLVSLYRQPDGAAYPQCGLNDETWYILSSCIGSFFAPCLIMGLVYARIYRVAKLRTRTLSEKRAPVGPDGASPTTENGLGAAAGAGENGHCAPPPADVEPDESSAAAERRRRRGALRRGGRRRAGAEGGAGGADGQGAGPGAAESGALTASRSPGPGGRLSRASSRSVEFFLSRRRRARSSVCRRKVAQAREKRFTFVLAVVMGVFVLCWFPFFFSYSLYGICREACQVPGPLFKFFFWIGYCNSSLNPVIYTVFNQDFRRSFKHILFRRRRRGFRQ

slope, inactive:
CCCc1cc(=O)[nH]c(=S)[nH]1 0.00437
CN(C)CCOC(C)(c1ccccc1)c1ccccn1 (stereo unspecified) 0.00491
CCCCNC(=O)NS(=O)(=O)c1ccc(C)cc1 0.00531
CC(=O)[C@@]1(O)CC[C@H]2[C@@H]3C[C@H](C)C4=CC(=O)C=C[C@]4(C)[C@@]3(F)[C@@H](O)C[C@@]21C 0.0055
O=C1NC(=O)C(c2ccccc2)(c2ccccc2)N1 0.00448
CC(C)(C)NC[C@H](O)COc1nsnc1N1CCOCC1 0.00458
O=C(O)CCC(=O)Nc1ccc(S(=O)(=O)Nc2nccs2)cc1 0.00423
Cc1cc(C(C)(C)C)cc(C)c1CC1=NCCN1 0.00474
CN(C)CCCN1c2ccccc2Sc2ccccc21 0.00267
Nc1ccc(C(=O)O)c(O)c1 0.00463 and 0.00637
CC(=O)[C@H]1CC[C@H]2[C@@H]3CCC4=CC(=O)CC[C@]4(C)[C@H]3CC[C@]12C 0.00331
O=c1n(CCCN2CCN(c3cccc(Cl)c3)CC2)nc2ccccn12 0.00504
Cn1c(=O)c2c(ncn2CC(O)CO)n(C)c1=O (stereo unspecified) 0.00483
CC1(C)S[C@@H]2[C@H](NC(=O)Cc3ccccc3)C(=O)N2[C@H]1C(=O)O 0.00416
CN(C)C(=O)Oc1ccc[n+](C)c1 0.005
CCCOc1ccc2nc(NC(=O)OC)[nH]c2c1 0.00449
